Assay outcomes deposited in PubChem by National Center for Advancing Translational Sciences (NCATS).
Pf growth 96h = P. falciparum growth inhibition at 96 hour, primary screen for plastid delayed-death inhibitors; P. falciparum luciferase reporter growth, 96 h; Potency, µM (top dose mostly 28.7 µM), for inactives: at the highest dose activity change, negative = inhibition, actives largely listed as inhibitors; 320,000 compounds, 6.9% hits; AID 504834; note: potency is the fitted concentration of half-maximal effect; % is set by controls: 0 for no effect and ±100 for the full control effect
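Delayed-death screen, second-generation endpoint: infected erythrocytes, 2% hematocrit, 0.05% parasitemia final; 96 hours at 37 C, 5% CO2; luciferase detection reagent; luminescence decrease equals reduced growth.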
CHX counter = counter-screen hit for Shiga toxin inhibitors, cycloheximide; 300,000 compounds, 12% hits; cell reporter, cycloheximide protein synthesis inhibition counterscreen; max response, %; AID 2314; in the data active = max response mostly above about 13%, no sharp cut-off; inactive = mostly below about 14%; note: read at 38.3 µM for the half of the compounds with a filed dose; 0% is about no effect
Shiga inhibitor = inhibitors of Shiga toxin in Vero cells; 290,000 compounds, 9.2% hits; inhibition, % at 38.7 µM; Vero cells, Shiga toxin protein synthesis inhibition reporter; AID 2315; in the data active = inhibition mostly above about 28%, no sharp cut-off; inactive = mostly below about 43%; note: 0% is about no effect
Pf growth 48h = P. falciparum growth inhibition at 48 hours (one generation) | P. falciparum luciferase growth in erythrocytes, 48 h | AID 504832 | Potency, µM (highest dose often 28.7 µM), without a hit: top-dose activity change, negative = inhibition, usual class: inhibitors | 310,000 compounds, 5.9% hits; note: potency is the fitted concentration of half-maximal effect; % is set by controls: 0 for no effect and ±100 for the full control effect
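Compounds are pin-transferred into medium, infected erythrocytes (2% hematocrit, 0.1% parasitemia final) are added, and plates sit one parasite generation at 37 C in 5% CO2. Detection reagent is then added and luminescence measured.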
HCMV antiviral = blocks human cytomegalovirus replication; 410,000 compounds, 4.5% hits; HFF cells, HCMV-luciferase reporter, 72 h; stronger effect = lower value; activity change, negative = inhibition, % at 57.5 µM; AID 1259415; in the data active = activity change below about -60%; inconclusive = no clear call, values can overlap the other calls; inactive = above about -39%; note: % is set by controls: 0 for no effect and ±100 for the full control effect
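Two compound doses tested in HFFs infected with HCMV-luciferase, MOI 1 PFU/cell, 72 h at 37C. Lysate luminescence read with OneGlo; data normalized against buffer-only and 10uM Salinomycin inhibitor controls.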
* hit, by the source's call; i = inactive; ? = inconclusive; · = no result given. Most compounds without a hit are left out; they make up all but 20% or so of the library. Unless noted, calls come from the whole dose curve; as a rule, active = well fitted inhibition curve with a large enough effect; inconclusive = small, poorly fitted or top-dose-only effect, or another doubt; inactive = no such curve, though single readings can be large or run the other way.

SMILES | Pf growth 96h | CHX counter | Shiga inhibitor | Pf growth 48h | HCMV antiviral
Cc1ccc(C(=O)CC(=O)c2cccc(F)c2)c(O)c1 | ? | 36* | 77* | · | 36
COc1ccc(CNC(=O)CN2CCC(C(=O)c3ccc(OC)cc3)CC2)cc1 | · | -4 | -16 | ? | -78*
CC(C)NC(=O)/C(C#N)=C/c1ccc(N(C)C)o1 | 135% | 16* | 60* | 74% | 59
CCNc1nc(-c2cc(C)n(Cc3ccco3)c2C)cs1 | ? | 53* | 104* | -54% | -35
CCCCOC(=O)c1ccc(O)cc1 | 12% | 11 | 14 | 39% | 1
Cn1c2c(c(=O)n1-c1ccccc1)CSCC2 | · | · | · | · | -26
CCn1nc(C(=O)OCC(=O)c2cc(C)n(Cc3cccs3)c2C)c2ccccc2c1=O | 16% | 72* | 66* | 14% | 12
Cc1ccc2nc(-c3ccccc3)cc(C(=O)N3CCc4ccccc4C3)c2c1 | 12µM* | 17 | -5 | 9.3µM* | -1
Cc1nn(-c2ccccc2)c(N2CCCC2)c1/C=N/Nc1ccc(S(=O)(=O)Nc2ccccc2)cc1[N+](=O)[O-] | ? | -3 | 7 | 3.3µM* | ?
C/C(=N\NC(=O)c1ccc(C(=O)N/N=C(\C)c2ccco2)o1)c1ccco1 | 2.6µM* | 2 | -3 | ? | 29
Cc1ccc(-n2nc3c(=O)n(CCCC(=O)NCc4ccccc4Cl)nc(C)c3c2C)cc1 | 2.6µM* | 6 | -10 | ? | ?
COc1cccc(CNC(=O)C(CC(C)C)NS(=O)(=O)c2ccc3c(c2)oc(=O)n3C)c1 (centres undefined) | · | · | · | · | 17
Cn1ncc(Cl)c1C(=O)N1CCN(C23CC4CC(CC(C4)C2)C3)CC1 | 13% | 7 | -3 | 16% | -77*
COc1ccc(C2SCCN2C(=S)Nc2cccc(Cl)c2)cc1 (centres undefined) | 2.1µM* | 7 | 12 | 2.3µM* | ?
CCC(=O)N1CCc2cc(Br)cc(S(=O)(=O)N3CCC(C(=O)Nc4cccc(C)c4)CC3)c21 | · | · | · | · | -15
CCc1cccc(C)c1Nc1c(-c2cccs2)nc2ncccn12 | · | · | · | · | 7
CCN(CC(=O)Nc1ccccc1C(F)(F)F)C(=O)Cc1sc(C)nc1-c1ccc(F)cc1 | ? | · | · | 15µM* | -34
CCc1nc2c(OCc3ccc(S(C)(=O)=O)cc3)cccn2c1N(C)C(=O)c1ccccc1F | · | · | · | · | -19
C=CCc1cccc(C=Nc2cccn3cc(-c4ccccc4)nc23)c1O | 6% | 32* | 69* | 92% | 26
CCOC(=O)C1CCN(C(=O)CCS(=O)(=O)c2cc3c(cc2Cl)NC(=O)CO3)CC1 | · | · | · | · | 12
CCCCOc1ccc(CN2C(=O)C(=O)c3cc(C)ccc32)cc1OC | · | · | · | · | -1
CN1C[C@@H]2C(c3ccc(C(F)(F)F)cc3)C3(c4cccnc4)CC2(C3)[C@H]1c1ccccc1 (some centres undefined) | 2.9µM* | -5 | -7 | 2.3µM* | -13
CC(C)(C)C(=O)[C@H]1[C@H](c2ccccc2)[C@@]2(N=C(c3ccccc3)OC2=O)C2c3ccccc3C=NN21 (some centres undefined) | ? | 40* | 26 | ? | 77
Cc1ccc(CNC(=O)CCNS(=O)(=O)c2ccc3c(c2)CCCC(=O)N3)cc1 | · | · | · | · | -6
Cc1cc(C)c2nc(NC(=O)c3ccco3)sc2c1 | 288% | 31* | 51* | 297% | 81
SMILES | Pf growth 96h | CHX counter | Shiga inhibitor | Pf growth 48h | HCMV antiviral
COc1cc2[nH]c(C(=O)N3CCc4ccccc43)cc2c(OC)c1OC | 39% | 30* | 47* | 22% | 357
Cc1ccc(OCC(=O)N/N=C/C=C/c2ccco2)cc1C | 81% | 2 | -10 | 6% | 1
COc1ccc(CN2C[C@H]3CON(C)[C@H]3C[C@H]2c2ccc(-c3ccccc3)cc2)cc1 | · | · | · | · | -4
Cc1ccc(C(=O)N/N=C/C=C/c2ccccc2)o1 | 280% | 22 | 119* | -28% | 15
Cc1cc([N+](=O)[O-])ccc1NC(=O)CSc1nnc(C)n1C | ? | -2 | -18 | 4% | 4
CCN(CC)S(=O)(=O)c1ccc2oc(C(=O)N3CCOCC3)c(C)c2c1 | ? | -2 | 0 | -29% | -10
CC(=O)Nc1ccc(CN2CCCCCC2)cc1 | 0% | 0 | -6 | 13% | -6
C=CC[C@@H](CC(=O)NCCO)C(=O)N[C@@H](C)COC(=O)[C@@H](CC=C)Cc1ccc(F)cc1 | · | · | · | · | -17
Cc1ccccc1Nc1nn2c(=O)c3ccc(C(=O)NCC(C)c4ccccc4)cc3nc2s1 (centres undefined) | · | · | · | · | -26
Cc1cc(Cl)ccc1OCc1nnc(-c2ccccc2C)o1 | 55% | · | · | 41% | 3
CN(CC(=O)Nc1nc2ccccc2s1)S(=O)(=O)c1ccccc1 | ? | 29* | 61* | 37% | 19
CC(C)N1CCC(=NNC(=O)c2cccs2)CC1 | 23% | 46* | 114* | 17% | 27
COc1ccc(CC(=O)OCC(=O)Nc2ccc(F)cc2)cc1 | 21% | · | · | 20% | -20
Cc1ccc(-n2c(SCC(N)=O)nnc2-c2ccc(S(=O)(=O)N3CCCCC3)cc2)c(C)c1 | · | -4 | -13 | -26% | -38
O=C(Cc1ccc(Br)cc1)Nc1ccc(Cl)cc1 | -80% | 25* | 24 | ? | 1
Cc1ccccc1C(=O)NC1CCN(CC(=O)Nc2ccccc2)CC1 | 0% | 9 | 0 | -4% | -90*
CCN(CC)CCn1c(NCc2ccco2)nc2ccccc21 | -37% | -2 | -12 | -16% | 12
Cc1c(NC(=O)c2cccs2)cccc1NC(=O)c1cccs1 | -21% | -2 | 2 | 30% | 4
CCSc1nc2ccccc2n1CCOc1ccccc1 | ? | 21* | 48* | ? | 10
O=C(COC(=O)c1ccc(O)cc1O)Nc1nnc(-c2ccccc2)o1 | 8% | · | · | 3% | 0
COc1cc(Cl)cc(/C=N\NC(=O)c2ccc3c(c2)OCO3)c1O | · | · | · | · | -60*
CCOC(=O)[C@]12Cc3ccc4ccccc4c3[C@H]1N(Cc1ccccc1)C(=O)c1ccccc12 | · | · | · | · | 59
CC1=C(C(=O)OCc2ccccc2)C(c2ccccc2OS(=O)(=O)c2ccc([N+](=O)[O-])cc2)NC(=O)N1CCCC(=O)O (centres undefined) | · | · | · | · | 14
Cc1ccc(S(=O)(=O)Oc2ccccc2/C=N/O)cc1 | 2% | -1 | 3 | -8% | ?
COc1ccc(SC[C@H](Cc2ccccc2)N2CCN(C)CCC2=O)cc1 | 10µM* | -5 | -3 | 13µM* | -15
COc1ccccc1OCC(=O)O | -21% | -1 | 31 | 7% | 55
